Results reported in PubChem BioAssay (NCI).
This is part of a sample that, as a whole, favours compounds with a hit. Of some 79,000 tested, about 15% had one in any assay. Activity calls are given as the source filed them. No stated cut-off is given here; in the data, active means growth inhibition above about 70%; inactive means the rest.

Assay: NCI Yeast Anticancer Drug Screen. Data for the rad18 strain (AID 177)
Settings: S. cerevisiae rad18 mutant growth inhibition; at 11.0 µM; active compounds read high
Outline: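 Readout: growth inhibition vs vehicle controls. Cells: genetically altered yeast strain, DNA repair defect.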

Compound | growth inhibition
Cc1cccc2c(C(O)CBr)cc(-c3ccc(Cl)cc3)nc12 (stereo unspecified) | 98% (active)
CN(C)C[C@H]1CC[C@@H](CN(C)C)C1=O | 22% (inactive)
CC1=C(SCCO)C(=O)c2ccccc2C1=O | -3% (inactive)
COC(=O)CCNc1c2ccccc2nc2cccc([N+](=O)[O-])c12 | 95% (active)
CC(/C=C/c1ccc2c(c1)OCO2)[N+](=O)[O-] (stereo unspecified) | 99% (active)
COC(=O)C1=C(C)NC(C)=C(C(=O)OCCCN2CCC(c3ccccc3)(c3ccccc3)CC2)C1c1cccc([N+](=O)[O-])c1 (stereo unspecified) | 94% (active)
CCOC(=O)c1cnc2c(C(F)(F)F)cccc2c1N=[N+]=[N-] | -10% (inactive)
O=[N+]([O-])c1cc2no[n+]([O-])c2cc1N1CCCCC1 | 97% (active)
COC(=O)c1ccc(NCC2=CC(=O)C=CC2=O)cc1O | 85% (active)
CCCCCCCCNC(=O)C1=C(C)NC(C)=C(C(=O)NCCCCCCCC)C1 | -4% (inactive)
S=C(Nc1ccc(Cl)c(Cl)c1)SCc1ccc2c(c1)OCO2 | 99% (active)
O=S(=O)(CCCl)c1ccccc1Cl | 83% (active)
Nc1ccccc1CC(O)C(=O)O (stereo unspecified) | 10% (inactive)
CN(C)c1ccc(Sc2ccc3nc(N)nc(N)c3c2)cc1 | -12% (inactive)
CC(C)C1=CCC2C(=C1)CCC1C(C)(C(=O)O)CCCC21C (stereo unspecified) (tested in a mixture with another compound) | -20% (inactive)
Cc1ccc(S(=O)(=O)Oc2cc(Cl)c(Cl)cc2Cl)cc1 | 1% (inactive)
CSC(=S)Nc1cc(C)ccn1 | 15% (inactive)
CC(C)c1cc(C(C)C)c(O)c(C([O-])[O-])c1.CC(C)c1cc(C(C)C)c(O)c(C([O-])[O-])c1.CC(C)c1cc(C(C)C)c(O)c(C([OH2+])[OH2+])c1.CC(C)c1cc(C(C)C)c(O)c(C([OH2+])[OH2+])c1.[Cu+2].[Cu+2].[OH3+].[OH3+] | 34% (inactive)
Cc1cc(I)ccc1N | -15% (inactive)

Compound | growth inhibition
CC(Br)C(=O)c1ccc2cc(Br)c3ccccc3c2c1 (stereo unspecified) | 17% (inactive)
O=C(Nc1ccccc1)OCCc1ccc(Cl)c(Cl)c1 | 17% (inactive)
O=Cc1cccc2ccc3ccccc3c12 | 6% (inactive)
O=[N+]([O-])CC(SCc1ccccc1)c1ccc2c(c1)OCO2 (stereo unspecified) | 79% (active)
Cc1cc(O)cc(O)c1N=Nc1ccc([N+](=O)[O-])cc1 | 8% (inactive)
CCCCCCCCCCCCCC[N+](C)(CC(=O)[O-])Cc1ccccc1 (stereo unspecified) | 99% (active)
CC1=NN(c2cccc(Cl)c2)C(=O)C1 | -22% (inactive)
CC(=O)OCc1ccc(O)c(C=O)c1 | 54% (inactive)
Cc1ccc2ccc3cccc4ccc1c2c34 | 11% (inactive)
Cc1nc(-[n+]2nc(-c3ccncc3)nn2-c2ccccc2)sc1C | 7% (inactive)
C(CCSC1=NCCN1)CSC1=NCCN1 (tested in a mixture with another compound) | 91% (active)
CCCCCCCCCCC(=O)Cl | 15% (inactive)
COC1C=COC2(C)Oc3c(C)c(O)c4c(c3C2=O)/C(=N/C2CCC(O)OC2C)C=C(NC(=O)/C(C)=C\C(=O)C2CC2C(O)C(C)C(O)C(C)C(OC(C)=O)C1C)C4=O (stereo unspecified) | -4% (inactive)
S=c1[nH]nc(Nc2ccc(Cl)cc2)s1 | -4% (inactive)
O=C1CSC(/C=C/c2ccccc2)N1c1ccc(-c2ccc(-n3c(-c4ccccc4)nc4ccccc4c3=O)cc2)cc1 (stereo unspecified) | 5% (inactive)
O=C1C=CC(=O)N1c1ccc2c(c1)Cc1cc(NC(=O)C(F)(F)F)ccc1-2 | 53% (inactive)
Brc1ccc(-c2cc3c(cc2C2SCCS2)OCO3)cc1 | -29% (inactive)
C[CH2][Sn]([CH2]C)([O]C(=O)C(OC(C)=O)c1ccccc1)[O]C(=O)C(OC(C)=O)c1ccccc1 (stereo unspecified) | 37% (inactive)
Cc1ccc2ccc(O)cc2c1 | -22% (inactive)

Same assay, conditions: S. cerevisiae rad18 mutant growth inhibition; at 33.0 µM; active compounds read high

Compound | growth inhibition
Cc1cccc2c(C(O)CBr)cc(-c3ccc(Cl)cc3)nc12 (stereo unspecified) | 95% (active)
CN(C)C[C@H]1CC[C@@H](CN(C)C)C1=O | 36% (inactive)
CC1=C(SCCO)C(=O)c2ccccc2C1=O | 33% (inactive)
COC(=O)CCNc1c2ccccc2nc2cccc([N+](=O)[O-])c12 | 97% (active)
CC(/C=C/c1ccc2c(c1)OCO2)[N+](=O)[O-] (stereo unspecified) | 99% (active)
COC(=O)C1=C(C)NC(C)=C(C(=O)OCCCN2CCC(c3ccccc3)(c3ccccc3)CC2)C1c1cccc([N+](=O)[O-])c1 (stereo unspecified) | 97% (active)
CCOC(=O)c1cnc2c(C(F)(F)F)cccc2c1N=[N+]=[N-] | 40% (inactive)
O=[N+]([O-])c1cc2no[n+]([O-])c2cc1N1CCCCC1 | 97% (active)
COC(=O)c1ccc(NCC2=CC(=O)C=CC2=O)cc1O | 97% (active)
CCCCCCCCNC(=O)C1=C(C)NC(C)=C(C(=O)NCCCCCCCC)C1 | -8% (inactive)
S=C(Nc1ccc(Cl)c(Cl)c1)SCc1ccc2c(c1)OCO2 | 99% (active)
O=S(=O)(CCCl)c1ccccc1Cl | 96% (active)
Nc1ccccc1CC(O)C(=O)O (stereo unspecified) | 60% (inactive)
CN(C)c1ccc(Sc2ccc3nc(N)nc(N)c3c2)cc1 | -17% (inactive)
CC(C)C1=CCC2C(=C1)CCC1C(C)(C(=O)O)CCCC21C (stereo unspecified) (tested in a mixture with another compound) | 15% (inactive)
Cc1ccc(S(=O)(=O)Oc2cc(Cl)c(Cl)cc2Cl)cc1 | -3% (inactive)
CSC(=S)Nc1cc(C)ccn1 | 39% (inactive)
CC(C)c1cc(C(C)C)c(O)c(C([O-])[O-])c1.CC(C)c1cc(C(C)C)c(O)c(C([O-])[O-])c1.CC(C)c1cc(C(C)C)c(O)c(C([OH2+])[OH2+])c1.CC(C)c1cc(C(C)C)c(O)c(C([OH2+])[OH2+])c1.[Cu+2].[Cu+2].[OH3+].[OH3+] | 57% (inactive)
Cc1cc(I)ccc1N | 85% (active)

Compound | growth inhibition
CC(Br)C(=O)c1ccc2cc(Br)c3ccccc3c2c1 (stereo unspecified) | 18% (inactive)
O=C(Nc1ccccc1)OCCc1ccc(Cl)c(Cl)c1 | 45% (inactive)
O=Cc1cccc2ccc3ccccc3c12 | 43% (inactive)
O=[N+]([O-])CC(SCc1ccccc1)c1ccc2c(c1)OCO2 (stereo unspecified) | 98% (active)
Cc1cc(O)cc(O)c1N=Nc1ccc([N+](=O)[O-])cc1 | 11% (inactive)
CCCCCCCCCCCCCC[N+](C)(CC(=O)[O-])Cc1ccccc1 (stereo unspecified) | 99% (active)
CC1=NN(c2cccc(Cl)c2)C(=O)C1 | -20% (inactive)
CC(=O)OCc1ccc(O)c(C=O)c1 | 83% (active)
Cc1ccc2ccc3cccc4ccc1c2c34 | 60% (inactive)
Cc1nc(-[n+]2nc(-c3ccncc3)nn2-c2ccccc2)sc1C | 46% (inactive)
C(CCSC1=NCCN1)CSC1=NCCN1 (tested in a mixture with another compound) | 99% (active)
CCCCCCCCCCC(=O)Cl | 9% (inactive)
COC1C=COC2(C)Oc3c(C)c(O)c4c(c3C2=O)/C(=N/C2CCC(O)OC2C)C=C(NC(=O)/C(C)=C\C(=O)C2CC2C(O)C(C)C(O)C(C)C(OC(C)=O)C1C)C4=O (stereo unspecified) | 10% (inactive)
S=c1[nH]nc(Nc2ccc(Cl)cc2)s1 | 38% (inactive)
O=C1CSC(/C=C/c2ccccc2)N1c1ccc(-c2ccc(-n3c(-c4ccccc4)nc4ccccc4c3=O)cc2)cc1 (stereo unspecified) | 13% (inactive)
O=C1C=CC(=O)N1c1ccc2c(c1)Cc1cc(NC(=O)C(F)(F)F)ccc1-2 | 76% (active)
Brc1ccc(-c2cc3c(cc2C2SCCS2)OCO3)cc1 | 20% (inactive)
C[CH2][Sn]([CH2]C)([O]C(=O)C(OC(C)=O)c1ccccc1)[O]C(=O)C(OC(C)=O)c1ccccc1 (stereo unspecified) | 77% (active)
Cc1ccc2ccc(O)cc2c1 | -23% (inactive)
